This is a sample that favours compounds with a hit; in the whole collection about 4.6% have one here.
VACV mCherry inh = qHTS for Stage-Specific Inhibitors of Vaccinia Orthopoxvirus: mCherry Reporter Primary qHTS | Vaccinia virus mCherry reporter infection, fluorescence | Potency, µM (top dose mostly 36.5 µM), usual class: inhibitors | hit rate 0.63% among 310,000 | AID 720579, 2013; calls by dose curve; tested in A549 cells; note: nearly all actives have a fitted effect of over 35% in size
MARV entry inh = qHTS for inhibitors of binding or entry into cells for Marburg Virus; hit rate 1.8% among 300,000; Marburg virus pseudotyped entry inhibition, cell reporter; Potency, µM (top dose mostly 37.8 µM), most hits filed as inhibitors; calls by dose curve; tested in HEK293 cells
Vaccinia Venus = qHTS for Stage-Specific Inhibitors of Vaccinia Orthopoxvirus: Venus Reporter Primary qHTS. Vaccinia virus Venus reporter expression, fluorescence. Potency, µM (titrated, usually from 36.5 µM), usual class: inhibitors. hit rate 0.46% among 330,000; calls by dose curve; tested in A549 cells; note: nearly all actives have a fitted effect of over 30% in size
Lassa entry inh = qHTS for Inhibitors of binding or entry into cells for Lassa Virus; AID 540256, 2011; Lassa virus pseudotype entry inhibition, cell reporter; hit rate 1.2% among 300,000; Potency, µM (highest dose often 37.9 µM), usual class: inhibitors; calls by dose curve; tested in HEK293 cells; note: nearly all actives have a fitted effect of over 50% in size
HCV inhibitor = qHTS Assay for Inhibitors of Hepatitis C Virus (HCV); Huh7.5.1 HCVcc-Cre infection, luciferase reporter, 44 h; Potency, µM (titrated, usually from 41.8 µM), most hits filed as inhibitors; hit rate 3.4% among 340,000; AID 651820, 2012; active = well fitted inhibition curve with a large enough effect; inconclusive = small, poorly fitted or top-dose-only effect, or another doubt; inactive = no such curve, though single readings can be large or run the other way
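Cells seeded at 1,000/well and cultured 4 h, then compounds added followed by HCVcc-Cre virus (~0.5 moi). After 44 h further culture, luciferase substrate was added, plates held 15 min at room temperature, and luminescence read for 15 sec.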
Numbers stand for hits; - = inactive; ? = inconclusive; . = not tested or not shown.

SMILES	VACV mCherry inh	MARV entry inh	Vaccinia Venus	Lassa entry inh	HCV inhibitor
CCN1CCN(Cc2ccc(NC(=O)c3ccc(C)c(NC(=O)C(=O)c4c[nH]c5ccccc45)c3)cc2C(F)(F)F)CC1	11.2µM	.	10µM	.	?
O=C1c2ccccc2C(Nc2ccc3nc(-c4cccnc4)[nH]c3c2)N1Cc1ccco1 (stereo not drawn)	-	-	-	-	?
CCc1ccccc1NC(=O)Nc1cccn(Cc2ccccc2F)c1=O	.	.	.	.	11µM
Cc1cc(C)n(-c2nc(Nc3ccccc3)nc(-n3nc(C)cc3C)n2)n1	-	-	-	-	-
O=C(Nc1nc2cc(Cl)ccc2s1)C1CCCN(S(=O)(=O)c2cccc3cccnc23)C1 (stereo not drawn)	-	-	?	.	11µM
COc1cc(-c2nc(Cc3ccccc3Cl)no2)cc(OC)c1OC	.	?	.	-	?
CN(C)CCN(C)Cc1ccccc1Sc1cccc2ccccc12	13µM	?	?	?	11µM
O=C(NCC(c1ccco1)N1CCc2ccccc2C1)c1ccc(Cl)c([N+](=O)[O-])c1 (stereo not drawn)	-	-	-	?	?
Cc1ccc(NC(=O)NCCOCCn2c(=O)oc3ccccc32)cc1C	-	-	-	-	.
Cn1c(=O)n(Cc2ccc(Cl)cc2)c(=O)c2c1nc1n2CCN1Cc1ccco1	.	-	.	?	16µM
COc1ccc(NC(=O)/C(Cl)=C(/Cl)S(=O)(=O)Cc2ccc(C)cc2)cn1	.	4.5µM	14µM	14µM	2.5µM
N#Cc1c(N)nc(SCc2ccncc2)c(C#N)c1-c1cccs1	?	?	?	?	0.56µM
CCOc1ccc(CCNC(=O)CS(=O)(=O)Cc2nc(-c3ccccc3F)oc2C)cc1	-	?	-	-	10µM
Cc1nn(Cc2c(Cl)cccc2Cl)c(C)c1NC(=O)c1sc2ccccc2c1Cl	?	?	-	-	?
COc1ccc(CNC(=O)C(=O)Nc2c3c(nn2-c2ccccc2)CSC3)cc1	?	.	-	?	.
COc1nc(N/N=C/c2ccc(-c3ccccc3[N+](=O)[O-])o2)nc(N2CCOCC2)n1	-	?	-	-	11.2µM
COc1ccc(-c2cc(C)no2)cc1S(=O)(=O)N1CCN(c2cccc(C)c2)C(C)C1 (stereo not drawn)	?	.	?	?	10µM
O=C(NCc1ccccc1)Nc1cccn(Cc2ccccc2F)c1=O	-	?	-	-	-
Cc1ccc(Cn2c(C(C)Nc3nc(-c4ccc(F)cc4)cs3)nc3cc(C(=O)NCCCO)ccc32)cc1 (stereo not drawn)	-	.	-	.	?
Cc1cc(-c2nc3ccccc3o2)c2ccccc2n1	.	-	.	-	14µM
CCOC(=O)c1cc(C)n(CC2CCC(C(=O)Nc3cccc(C(C)=O)c3)CC2)c1C (stereo not drawn)	-	.	-	-	.
Cc1ccc(/C=N/Nc2ccc(C(=O)O)cc2)o1	.	-	.	-	-
Cn1c(=O)c2c(nc(NCCc3ccccc3)n2Cc2ccc(Cl)cc2)n(C)c1=O	?	-	?	-	.
Cc1cc(C)cc(NC(=O)c2ccc(Cn3nc(C)c(Cl)c3C)o2)c1	-	-	-	-	?
CCN(CC)CCNC(=O)c1ccc(NC(=O)c2cn(-c3ccc(F)cc3)nc2-c2cccc(OC)c2)cc1	-	?	-	?	?
SMILES	VACV mCherry inh	MARV entry inh	Vaccinia Venus	Lassa entry inh	HCV inhibitor
CCN(CC)c1ccc(/C=N/NC(=O)c2cccc(S(=O)(=O)N3CCOCC3)c2)c(O)c1	1.78µM	?	?	?	?
CCOC(=O)N/N=C/c1ccc(N(CC)CC)cc1O	?	?	?	4.47µM	3.55µM
C=CCN1C(=O)[C@]2(OCCC=C[C@@H]2C)c2cc(OC)ccc21	.	-	.	.	.
CCOC(=O)c1ccccc1NC(=O)c1sc2nc3n(c(=O)c2c1C)CCCC3	-	.	-	?	.
COCCN(C)C(=O)c1cnn(-c2nccc(-c3cc(C)sc3C)n2)c1C	-	.	-	.	.
O=C(O)CSc1nnc(-c2cccc(S(=O)(=O)N3CCCCC3)c2)o1	-	-	-	-	-
COC(=O)C1=C(C)N=C2S[C@H](C)C(=O)N2[C@@H]1c1cccc(F)c1	.	-	.	.	.
N.N.O=C(O)C1(C(=O)O)CCC1.[Pt+2]	.	-	.	-	.
Cc1[nH]c2ccc(-c3nnc(SCC(=O)c4ccc(F)cc4)o3)cc2c1C	-	-	-	9.2µM	-
Cc1ccccc1Nc1oc(-c2ccccc2)nc1C=Cc1ccccc1	.	-	.	.	.
O=C(Nc1cccc(C(F)(F)F)c1)c1cc(S(=O)(=O)N2CCCC2)c[nH]1	-	.	-	-	.
CCCC(=O)Nc1nc(-c2ccccc2)ns1	-	?	-	21µM	-

Assay outcomes (PubChem BioAssay)
